From PubChem BioAssay AID2326 (National Center for Advancing Translational Sciences (NCATS), 2010)
Screen size: about 270,000 compounds; about 1,100 (0.41%) were called active. A call without a number means that no potency is given here. Roughly 3% stayed inconclusive and do not appear here. The call rests on the fitted dose curve. Only a selection was taken, and actives are over-represented in it overall.

experiment: qHTS Assay for Inhibitors of Influenza NS1 Protein Function; settings: series mostly up to 46.1 µM; further: actives are rising curves; nearly all actives have a fitted effect of over 50% in size
Source text: NIH Chemical Genomics Center [NCGC]
NIH Molecular Libraries Probe Centers Network [MLPCN]
Assay Submitter (PI): Daniel Engel
Influenza is a world-wide public health problem and emerging forms of the virus have the potential to cause a pandemic of equal or greater magnitude to the outbreaks recorded in 1918, 1957 or 1968. Vaccine development is proceeding and there also exist two classes of anti-influenza compounds. However these therapeutic modalities are neither fully effective nor widely enough available to fulfill global needs. In addition their potential usefulness against newly emergent strains is not known. Efforts are needed to develop novel agents against influenza virus, including broad-spectrum agents. Identification of small molecules that inhibit NS1 function either directly or by interfering with specific cellular pathways may be a key to increasing our defense against the virus.
We have miniaturized and optimized a cell based assay in which NS1 from influenza A is expressed in the budding yeast S. cerevisiae. NS1 is a multi-functional protein that counters the host innate immune response and facilitates viral versus cellular gene expression. Expression of NS1 causes a pronounced slow growth phenotype in yeast due to its intrinsic molecular activities. Small molecules that suppress the slow growth phenotype can be identified by a straightforward growth recovery assay using optical density (OD) as the measurement. The same yeast strain not expressing NS1 was used as positive control in the yeast growth recovery assay.
The yeast S. cerevisiae control and NS1 expressing cells were kindly supplied by laboratory of Dr. Daniel Engel, University of Virginia. Yeast starter cultures were stored in single use aliquots at -80C.
1. Yeast culture medium per liter: 1.2 g Yeast Nitrogen Base (w/out amino acids and Ammonium Sulphate), 5.0g Ammonium Sulphate, 0.77g -URA DO (drop-out) Supplement, adjust pH to 6.0. Adjust to 2% glucose prior to inoculating with yeast.
2. Yeast assay medium: 1.2 g Yeast Nitrogen Base (w/out amino acids and Ammonium Sulphate), 5.0g Ammonium Sulphate, 0.77g -URA DO (drop-out) Supplement, adjust pH to 6.0. Adjust to 2% D-galactose prior to inoculating with yeast.
1. Inoculate 100 mls of yeast culture medium with 1 ml of frozen yeast aliquote. Incubate overnight at 30C, 250RPM.
2. Harvest overnight culture at 4000 RPM and wash pellet with 15 mls H2O 3x.
3. Re-suspend washed pellet in 10 mls of yeast assay medium.
4. Prepare a 1:100 dilution of re-suspended culture in yeast assay medium.
5. Dispense 3.5 ul per well of reagents in step 4 in columns 2-48 in a black clear bottom 1536 well plate.
6. Dispense 3.5 ul per well of yeast assay medium in column 1 only.
7. Transfer 23 nl of compound per well.
8. Dispense 3.5 ul per well of yeast assay medium in columns 1-48.
9. Read plate using Viewlux protocol for optical density 600 (OD600) using excitation filter 600nm.
Potency means the concentration at half of the fitted maximal effect.

| SMILES | Potency |
| --- | --- |
| COc1ccc(CNC(=O)[C@H](Cc2c[nH]c3ccccc23)NC(C)=O)cc1OC | inactive |
| C[C@@]12C(=O)N(c3cccc(Br)c3)C(=O)N1[C@H](c1ccc(Cl)cc1)[C@@H]1C(=O)N(C3CCCCC3)C(=O)[C@@H]12 | inactive |
| S=C(Nc1cccc(Cl)c1)Nc1ccc2c(c1)OCCO2 | inactive |
| COc1ccc(CN(C)C(=O)Cc2c[nH]c3ccccc23)c(OC)c1OC | inactive |
| Cc1cccc(Nc2nc(-c3ccccc3)cs2)n1 | inactive |
| C=CCn1c(C23CC4CC(CC(C4)C2)C3)n[nH]c1=S | inactive |
| CN(Cc1cnccn1)C(=O)c1cc(COc2cccc(C(F)(F)F)c2)on1 | inactive |
| O=C(CN1C(=O)S/C(=C\c2ccccc2Cl)C1=O)NC1C=CS(=O)(=O)C1 (stereo unspecified) | inactive |
| Cc1cc2cc(CNC(=O)c3cccs3)ccc2[nH]1 | 7.08 µM (active) |
| Cc1cccc(N2C(=O)N3[C@H](c4ccc(F)cc4)[C@@H]4C(=O)N(C5CCCCC5)C(=O)[C@@H]4[C@]3(Cc3ccccc3)C2=O)c1 | inactive |
| O=c1c2cc(Br)ccc2nc(-c2cccc(Cl)c2)n1O | inactive |
| CC(=O)Oc1ccc(-c2cccc(C(=O)N3CCCCC3)c2)cc1 | inactive |
| Cn1c(CC(=O)Nc2ccccc2)nnc1SCC(=O)c1ccccc1 | 11.2 µM (active) |
| CCc1ccc(-c2nc(SCC(=O)NC3CCCC3)n[nH]2)cc1 | inactive |
| Cc1ccc(Cn2c(C)nc3c(c2=O)c2nc4ccccc4nc2n3Cc2ccco2)cc1 | 4.47 µM (active) |
| COc1ccc(Nc2nc(Cl)nc(NCc3ccco3)n2)cc1 | inactive |
| CSc1ccccc1OCc1cc(C(=O)N2C[C@H]3CC[C@H]2C3)no1 | inactive |
| CCC(=O)Nc1ccc(-c2ccc(N3CCCCC3)nn2)cc1 | inactive |
| COc1ccc(-c2nc(CS(=O)CC(=O)NCc3ccccn3)c(C)o2)cc1 (stereo unspecified) | 14.1 µM (active) |
| CCS(=O)(=O)Nc1ccc(C(=O)NCCSc2ccccc2)cc1 | inactive |
| COc1ccc(-n2nc(C(=O)NCC(=O)N3CCCCCC3)c3ccccc3c2=O)cc1Cl | inactive |
| CCCN1CCn2c3c(c4cc(Br)ccc42)CCCC31 (stereo unspecified) | inactive |

| SMILES | Potency |
| --- | --- |
| CCc1cccc(CC)c1NC(=S)NCc1ccc2[nH]c(C)cc2c1 | inactive |
| CSc1nnc(NC(=O)c2nc(S(=O)(=O)Cc3ccc(C)cc3)ncc2Cl)s1 | inactive |
| O=C(/C=C/c1ccc([N+](=O)[O-])o1)NNC(=O)c1ccc(F)cc1 | inactive |
| CN1CCN(C(=O)COc2ccc(C(C)(C)C)cc2Br)CC1 | 3.98 µM (active) |
| CN(C)c1ccc(/C=C/C(=O)c2ccc(O)cc2)cc1[N+](=O)[O-] | inactive |
| CCCCNC(=O)CCn1nc(-c2ccc(Cl)cc2)ccc1=O | inactive |
| Cc1cccc(-n2ncc(Cl)c(Cl)c2=O)c1 | inactive |
| Cc1ccc(NC(=S)Nc2ccc(F)cc2)cc1 | inactive |
| CCC(NC(=O)c1cc(COc2ccc(F)c(F)c2)on1)c1ccncc1 (stereo unspecified) | inactive |
| COc1cccc(OC)c1C(=O)Nc1nnc(C(C)C)s1 | 3.98 µM (active) |
| COc1ccc(-c2nnc(SCC(=O)c3cccs3)o2)c(OC)c1 | inactive |
| O=C(Nc1ncc([N+](=O)[O-])s1)C1COc2ccccc2O1 (stereo unspecified) | inactive |
| O=C(/C=C/c1ccco1)NC(=S)N1CCCCC1 | inactive |
| CCC1CCCCN1CCCNC(=O)Cn1nc(-c2ccccc2)ccc1=O (stereo unspecified) | inactive |
| CSCc1nnc(NC(=O)c2ccc(S(=O)(=O)N3CCCCC3C)cc2)o1 (stereo unspecified) | inactive |
| Cc1cc2cc(CNC(=O)c3ccc(S(=O)(=O)N4CCOCC4)cc3)ccc2[nH]1 | inactive |
| COc1ccc(Cn2c(=S)[nH]c3cc(C(=O)N4CCCCC4)ccc3c2=O)cc1 | inactive |
| COc1ccc(CNC(=O)CCC(=O)Nc2nnc(C(C)C)s2)cc1 | inactive |
| Cc1ccccc1C(OCC(O)CN1CCCCC1CCO)c1ccccc1 (stereo unspecified) | 4.47 µM (active) |
| CCN1CCN(c2nc(Nc3cc(OC)ccc3OC)nc(Nc3cc(OC)ccc3OC)n2)CC1 | inactive |
| O=C(Nc1ccc(S(=O)(=O)N2CCCCCC2)cc1)c1c(F)cccc1F | inactive |
| O=C(NCCCc1ccccc1)C(=O)c1c[nH]c2ccccc12 | inactive |

| SMILES | Potency |
| --- | --- |
| CC(=O)Nc1ccc(S(=O)(=O)Nc2cc(C)cn(Cc3ccc(C)cc3)c2=O)cc1 | inactive |
| Cc1ccc(O)c(/C=N/NC(=O)COc2ccc3c(C)cc(=O)oc3c2)c1 | inactive |
| c1ccc(Nc2nc(N3CCOCC3)c3ccccc3n2)cc1 | inactive |
| COC(=O)c1c(NC(=O)CCCC(=O)O)sc2c1CCCCC2 | inactive |
| COc1ccc(C(=O)CSc2nnc(-c3ccco3)o2)cc1 | inactive |
| N#Cc1c(-c2cccs2)nc(SCC(=O)c2ccc(Br)cc2)[nH]c1=O | 3.16 µM (active) |
| COc1ccc(CNS(=O)(=O)c2ccc(NC(=O)N3CCCCC3)cc2)cc1 | inactive |
| CC(C)OC(=O)c1c(NC(=O)c2ccco2)sc2c1CCCC2 | inactive |
| O=C(CNC(=O)c1ccc(F)cc1)c1ccccc1 | inactive |
| C/C=C/C(=O)Nc1nnc(C(C)C)s1 | inactive |
| Cc1cccc(-n2c(SCC(=O)Nc3cccc(S(=O)(=O)NC4=NCCCCC4)c3)nc3ccccc3c2=O)c1C | 22.4 µM (active) |
| Cc1ccccc1C(=O)N1CCC(C(=O)Oc2ccc(C#N)cc2)CC1 | inactive |
| O=[N+]([O-])c1ccc(O)c(/C=N/Nc2ccccc2[N+](=O)[O-])c1 | inactive |
| COC(=O)c1c(NC(=O)c2cccs2)sc2c1CCCC2 | 2.24 µM (active) |
| Cc1ccc(O)c(CNc2nc3ccccc3[nH]2)c1 | inactive |
| Cc1ccc(C(=O)Nc2nnc(C3=COCCO3)o2)cc1C | inactive |
| CCOC(=O)C(Cc1ccc(N)cc1)N1C(=O)c2ccccc2C1=O (stereo unspecified) | inactive |
| O=C(Nc1nnc(C2CC2)s1)c1cc(Cl)sc1Cl | inactive |
| CCc1ccc(S(=O)(=O)N/N=C\c2ccc([N+](=O)[O-])o2)cc1 | inactive |
| O=c1[nH]c(N2CCOCC2)nc2ccccc12 | inactive |
| O=C(/C=C/c1ccc(Cl)c([N+](=O)[O-])c1)c1ccc(O)cc1 | inactive |
| CCCCNC(=O)N(O)C1N(/N=C/c2ccccc2O)C(=S)SC1(C)C (stereo unspecified) | inactive |
